Data published in the supplement of paper PMC6555819.

Legend:
Assay in all cases: PBM binding z-score (relative to random genomic background probes); higher = stronger binding; sequences stand for … in GC…GCGATTGACAGCGTAGAATGAAGG
[1] = system: FXR:RXRa (NR concentration 270 nM, RXRa partner concentration 90 nM)
Summary of the method: (§1)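 On custom Agilent 4×180K arrays, double-stranded probes with 34-nt variable regions carried direct-repeat seeds, single-nucleotide variants, half-site ablations or random human genomic background. Ligand-free nuclear receptor dimers were applied for 1 h, and binding was read with antibodies against each partner (one per run). Binding z-scores come from regression-normalized fluorescence, with the random background probes as reference.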

[2] = system: LXRa:RXRa (NR concentration 270 nM, RXRa partner concentration 90 nM)
Summary of the method: as §1

[3] = system: LXRa homodimer (NR concentration 270 nM)
Summary of the method: as §1

[4] = system: LXRb:RXRa (NR concentration 270 nM, RXRa partner concentration 90 nM)
Summary of the method: as §1

[5] = system: LXRb homodimer (NR concentration 270 nM)
Summary of the method: as §1

[6] = system: PPARa:RXRa (NR concentration 270 nM, RXRa partner concentration 90 nM)
Summary of the method: as §1

[7] = system: PPARg:RXRa (NR concentration 180 nM, RXRa partner concentration 90 nM)
Summary of the method: as §1

[8] = system: PPARg:RXRa 270nM:90nM, anti-RXR (NR concentration 270 nM, RXRa partner concentration 90 nM)
Summary of the method: as §1

[9] = system: PPARg:RXRa 30nM:10nM, anti-RXR (NR concentration 30 nM, RXRa partner concentration 10 nM)
Summary of the method: as §1

[10] = system: PPARg:RXRa 90nM:30nM, anti-RXR (NR concentration 90 nM, RXRa partner concentration 30 nM)
Summary of the method: as §1

[11] = system: PPARg:RXRa DBDmut IVT, anti-RXR (DBD mutation: RXRa K156A/R161A, NR concentration 270 nM, RXRa partner concentration 90 nM)
Summary of the method: as §1

[12] = system: PPARg:RXRa IVT, anti-PPARg (NR concentration 270 nM, RXRa partner concentration 90 nM)
Summary of the method: as §1

[13] = system: PPARg DBDmut:RXRa IVT, anti-PPARg (DBD mutation: PPARg1 K132A/R137A, NR concentration 270 nM, RXRa partner concentration 90 nM)
Summary of the method: as §1

[14] = system: PPARg DBDmut IVT, anti-PPARg (DBD mutation: PPARg1 K132A/R137A, NR concentration 270 nM)
Summary of the method: as §1

[15] = system: PPARg homodimer (NR concentration 180 nM)
Summary of the method: as §1

[16] = system: PXR:RXRa (NR concentration 270 nM, RXRa partner concentration 90 nM)
Summary of the method: as §1

[17] = system: PXR homodimer (NR concentration 270 nM)
Summary of the method: as §1

[18] = system: RARa:RXR (NR concentration 270 nM, RXRa partner concentration 90 nM)
Summary of the method: as §1

[19] = system: RARa homodimer (NR concentration 270 nM)
Summary of the method: as §1

[20] = system: RARb:RXRa (NR concentration 270 nM, RXRa partner concentration 90 nM)
Summary of the method: as §1

| Sequence | PBM binding z-score [1] | PBM binding z-score [2] | PBM binding z-score [3] | PBM binding z-score [4] | PBM binding z-score [5] | PBM binding z-score [6] | PBM binding z-score [7] | PBM binding z-score [8] | PBM binding z-score [9] | PBM binding z-score [10] | PBM binding z-score [11] | PBM binding z-score [12] | PBM binding z-score [13] | PBM binding z-score [14] | PBM binding z-score [15] | PBM binding z-score [16] | PBM binding z-score [17] | PBM binding z-score [18] | PBM binding z-score [19] | PBM binding z-score [20] |
| --- | --- | --- | --- | --- | --- | --- | --- | --- | --- | --- | --- | --- | --- | --- | --- | --- | --- | --- | --- | --- |
| CCTAGTTCGTCAAGGTCACACACGCTATAGGTAC | 4.55 | 3.92 | 2.75 | 4.06 | 1.33 | 4.36 | 2.52 | 3.46 | 0.804 | 2.23 | 1.21 | 2.33 | 1 | 1.24 | 4.18 | 5.38 | 10.4 | 4.97 | 2.49 | 4.37 |
| ATATGTAGGTTAAGGGTCATCCAGGTTGGTTCGC | 4.92 | 5.03 | 2.83 | 4.66 | 1.61 | 6.89 | 12.2 | 10.6 | 11.2 | 12.3 | 7.61 | 8.22 | 4.43 | 2.04 | 4.33 | 5.87 | 2.5 | 6.77 | 2.63 | 3.99 |
| GTATCAAGGTGAATAGGTCGTTGATGAGTAGGCG | 0.903 | 1.1 | 0.272 | 0.689 | 0.229 | 2.65 | 2.43 | 2.76 | 1.16 | 2.08 | 3.31 | 4.02 | 1.21 | 0.758 | 1.45 | 0.996 | 0.271 | 2.01 | 0.786 | 2.14 |
| ATCGAAAGGTCGACGAGGTGAGTACACACCGTTT | 4.47 | 3.65 | 0.0409 | 2.84 | 0.25 | 4.44 | 2.84 | 3.38 | 1.11 | 2.41 | 0.467 | 2.23 | 0.931 | 1.06 | 1.57 | 3.19 | 0.753 | 3.6 | 0.262 | 3.82 |
| ACTAGTTGGACAGCTGAGGTCACACACAATTCGG | 3.1 | 2.78 | 1.59 | 3.3 | 0.683 | 3.53 | 1.65 | 1.76 | 0.342 | 1.41 | 0.874 | 1.88 | 0.609 | 0.717 | 1.73 | 4.67 | 1.34 | 4.57 | 1.08 | 3.33 |
| TCTGCTAGGTCAGTTGGTCACCTAACGAGCTGCC | 1.06 | 0.728 | -0.345 | 0.685 | 0.632 | 1.69 | 1.03 | 2.1 | 1.38 | 1.75 | 2.8 | 3.77 | 1.37 | 0.817 | 0.461 | 0.216 | -0.932 | 0.734 | -1.21 | 3.44 |
| CGAACTAGGTCATGCAGGACAGTGAATACATTGA | 3.87 | 2.17 | 0.149 | 1.88 | -0.2 | 4.66 | 7.65 | 6.21 | 3.69 | 5.66 | 8.05 | 8.18 | 3.1 | 1.2 | 1.1 | 1.34 | 0.687 | 1.97 | 0.243 | 3.92 |
| CAAACTAGGTCAAGAGGTAAAAGTCCGCTTCCCG | 4.11 | 3.15 | 0.451 | 2.2 | 0.356 | 5.2 | 8.8 | 7.58 | 5.87 | 7.82 | 8.5 | 8.39 | 6.02 | 5.32 | 3.74 | 1.92 | 0.28 | 3.43 | 0.988 | 4.19 |
| CAAACTAGGTCAAGGTCAAAGACGGTTTGTGCCA | 6.55 | 5.25 | 3.28 | 4.37 | 1.4 | 6.32 | 9.9 | 8.3 | 6.78 | 8.62 | 8.62 | 8.85 | 4.67 | 5.73 | 5.24 | 4.88 | 2.2 | 5 | 2.69 | 5.16 |
| GCAGACAGGTGAAACGCAGGTAACTCAAGGTGGC | -0.175 | 0.4 | -0.42 | -0.165 | -1.28 | 0.892 | 0.604 | -0.0904 | -0.0664 | -0.118 | 1.07 | 0.401 | -0.233 | -0.299 | -0.279 | -0.0534 | -0.612 | 0.593 | -0.358 | 0.608 |
| GCGACTGGGGCAAAGCAGGTTACCATAAGGTTGG | 1.14 | 0.088 | -0.593 | 0.0291 | -1.39 | 1.15 | 1.19 | 1.12 | -0.898 | 0.47 | 4.62 | 3.61 | -0.534 | -0.872 | -0.306 | 0.415 | -0.59 | 0.0364 | -0.818 | 0.93 |
| TCTTGTAGATCAACAGGAAGTTAAGAAAGATCGA | 0.112 | 0.0523 | -0.395 | -0.15 | -0.422 | 0.364 | 0.0673 | 1.13 | 2.73 | 1.58 | 1.64 | 0.249 | 0.464 | 0.377 | -0.378 | -0.183 | -0.761 | -0.00111 | 0.174 | -0.318 |
| GCTTACGGGTCAAAGGTTGTAGCATGAATAGAAT | 7.18 | 4.99 | 0.175 | 4.72 | 0.259 | 6.6 | 9.83 | 8.57 | 7.45 | 9.31 | 5.13 | 5.38 | 0.728 | 1 | 3.02 | 5.04 | 0.237 | 7.21 | 0.364 | 3.99 |
| CCAGACAGGTGAGAAGGTAACACAGCCTCGATTA | 0.191 | 0.2 | 0.0952 | 0.413 | -0.0709 | 1.1 | 0.941 | 0.656 | 0.112 | 0.637 | 1 | 0.723 | -0.672 | -0.419 | 0.988 | -0.0224 | 0.73 | 0.409 | 0.978 | 0.799 |
